The results in this text go back to PubChem BioAssay AID2685 (National Center for Advancing Translational Sciences (NCATS), 2010).

Among all 320,000 compounds or so, about 2,100 (0.66%) were called active. About 53% were inconclusive and are not listed. This is one part of a sample in which actives are shown more often than they occur. Calls follow the shape of the dose curve; as a rule, active = well fitted inhibition curve with a large enough effect in the signal ratio, with a control signal flat (not every such curve was filed as active); inconclusive = small, poorly fitted or top-dose-only effect, or effect the other way, or a change in a side signal; inactive = flat fitted curve, though single readings scatter; the % refers to the signal ratio.
Potency is read from the fitted curve at half-maximal effect.

This test in a line: qHTS Assay for Lipid Storage Modulators in Drosophila S3 Cells.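 As to cell number change: cells counted by Cell Tracker Red CMTPX staining in the red channel.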 The settings on record: BODIPY lipid droplet fluorescence, 18-24 h, cells fed with added oleic acid; cell number change: measured here: cell count max response; series mostly up to 46.1 µM. The method, boiled down: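 Drosophila S3 cells got compounds at several concentrations plus oleic acid (400 uM solution). Laser-scanning cytometry with 488 nm excitation read lipid droplets at 500-530 nm and cells at 575-640 nm. Percent activity was relative to 20 uM Triacsin C.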
Regarding `O=C1C(Cl)=C(N2CCOCC2)C(=O)N1c1ccccc1F`, the Potency result was “inactive” and the cell number change was -18.5%.

In the case of `Cc1nc([N+](=O)[O-])c(SCC(N)=O)n1Cc1ccccc1`, the Potency entry is “inactive” and the cell number change amounted to 11.1%.

For the compound `C/C(CC(=O)Nc1ccc(Cl)cc1Cl)=N\NC(=O)c1ccncc1`, the Potency result was “inactive” and the cell number change was 23%.

In the case of `COc1ccc(NC2CCCN(C(=O)c3ccc4nc(C)c(C)nc4c3)C2)cc1OC` (configuration not stated), the Potency result is “inactive”.

Regarding `CC(C)C(=O)Nc1nc(-c2ccc(S(=O)(=O)N3CCOCC3)cc2)cs1`, the Potency is 5.17 µM (active) and the cell number change was -31.7%.

For `COC(=O)c1c(NC(=O)c2ccco2)sc2c1CCN(C(C)=O)C2`, the Potency was 7.31 µM (active) and the cell number change was -25.8%.

`CCN(C(=O)COC(=O)c1cnc(C)cn1)C1CCCCC1`: the Potency entry was “inactive” and the cell number change was 18.1%.

For `O=C(Nc1ccc(N2CCOCC2)cc1)C1CCCN(S(=O)(=O)c2cccc(C(F)(F)F)c2)C1` (configuration not stated), the Potency entry is “inactive” and the cell number change was 2.4%.

For the compound `O=C(c1ccc(CS(=O)c2cccc(Cl)c2)o1)N1CCN(c2ccccn2)CC1` (configuration not stated), the Potency is 18.4 µM (active) and the cell number change was found to be -26.2%.

Turning to `CCC(C(=O)NC(C)(C)C)N(Cc1ccccc1Cl)C(=O)c1snc(C(N)=O)c1N` (configuration not stated), the Potency entry is “inactive” and the cell number change was -22.3%.

`O=C(c1ccc(C(F)(F)F)cc1)C1CCCN(Cc2cccn2-c2ncccn2)C1` (configuration not stated): the Potency entry was “inactive” and the cell number change is 20.4%.

As for `COc1ccccc1CNCC(c1ccccc1)c1ccccc1`, the Potency is 1.46 µM (active) and the cell number change was -20%.

As to `CCOc1ccc(NC(=O)CSc2nnc(CNC(=O)c3ccco3)o2)cc1`, the Potency result is “inactive” and the cell number change is 12.8%.

With `CCOC(=O)/C(C#N)=C/c1cc2cc(C)c(C)cc2nc1Cl`, the Potency entry is “inactive” and the cell number change worked out at -0.849%.

Regarding `O=C(Nc1ccccc1)NC1CCN(Cc2c(F)cccc2Cl)CC1`, the Potency result is “inactive” and the cell number change turned out to be 4.31%.

Turning to `Cc1ccc(/C=N/NC(=O)c2nnn(-c3nonc3N)c2C)o1`, the Potency entry is “inactive” and the cell number change was determined as -13.6%.

As for `O=C(CS(=O)(=O)c1ccccc1)Nc1ncc([N+](=O)[O-])s1`, the Potency entry was “inactive” and the cell number change was -6.25%.

For `CCCCc1nc2ccccc2c(=O)n1NC(=O)c1c(O)c2ccccc2n(C)c1=O`, the Potency entry is “inactive” and the cell number change was -2.66%.

Consider `O=C(CCSc1nc(-c2ccc3c(c2)OCO3)cc(C(F)(F)F)n1)NCc1ccccc1`, for which the Potency entry was “inactive” and the cell number change amounted to -16.9%.

As to `C/C(=N\O)C(=O)Nc1ccccc1`, the Potency entry was “inactive” and the cell number change is 5.48%.

Take `Cc1ccc(S(=O)(=O)N(C)C)cc1NC(=O)c1cncc(Br)c1`: the Potency was 8.2 µM (active) and the cell number change is -18%.

Regarding `CN1[C@@H](CC(=O)c2ccccc2)CCC[C@H]1C[C@H](O)c1ccccc1`, the Potency result is “inactive” and the cell number change is 9.08%.

`CN(C)c1ccc(/C=N/NC(=O)c2ccnn2C)cc1`: the Potency entry is “inactive” and the cell number change is -10.8%.

`OC(COc1ccccc1)CN1CCOCC1` (configuration not stated): the Potency entry was “inactive” and the cell number change was 9.9%.

`O=C(NC(Cc1ccccc1)C(=O)O)/C(=C\c1ccccc1)NC(=O)c1ccco1` (configuration not stated): the Potency entry is “inactive” and the cell number change came out at -6.67%.

As for `O=C(Nc1nc2c(F)cc(F)cc2s1)c1ccc([N+](=O)[O-])o1`, the Potency was 5.8 µM (active) and the cell number change was -16.4%.

Regarding `Cc1ccc(S(=O)(=O)CCC(=O)OCC(=O)N2CCc3ccccc32)cc1`, the Potency entry is “inactive” and the cell number change was -18.3%.

Regarding `CCCCn1c(SCC(=O)N2CCc3ccccc32)nnc1-c1ccncc1`, the Potency result was “inactive” and the cell number change was -7.69%.

Take `CC1(C)N=C(/C=N/O)C=[N+]1[O-]`: the Potency is 6.51 µM (active) and the cell number change is -9.07%.

Turning to `O=C(CN(c1ccccc1)S(=O)(=O)c1ccccc1)N/N=C/c1ccco1`, the Potency result was “inactive” and the cell number change is 6.67%.

For `COc1ccc(NS(=O)(=O)c2ccc3nc(COc4ccc5ccccc5c4)[nH]c3c2)cc1`, the Potency is 23.1 µM (active) and the cell number change was -9.6%.

As for `CC(=O)Nc1ccc(S(=O)(=O)NCCC(=O)NCCOc2ccccc2)cc1`, the Potency entry was “inactive” and the cell number change worked out at -2.82%.

In the case of `CCOc1cc(/C=N/NC(=O)c2ccccn2)ccc1OC(=O)c1ccc(F)cc1`, the Potency entry was “inactive” and the cell number change is 5.41%.

With `CCC(=O)Nc1ccccc1C(=O)N1CCCC1`, the Potency entry is “inactive” and the cell number change is 13.5%.

For the compound `CC(=O)Nc1ccc(S(=O)(=O)c2ccc(C)cc2)cc1`, the Potency result is “inactive” and the cell number change is -22.1%.

Turning to `O=C(c1ccc(CS(=O)c2cccc(Cl)c2)o1)N1CCCCCC1` (configuration not stated), the Potency entry was “inactive” and the cell number change is -0.885%.

Regarding `COC(=O)CNC(=O)C(NC(=O)c1ccc(Cl)cc1)C(C)C` (configuration not stated), the Potency is 25.9 µM (active) and the cell number change was 12.5%.

In the case of `COc1ccccc1Nc1nc(N)nc(CSC(=S)N2CCC(C)CC2)n1`, the Potency result was “inactive” and the cell number change is 8.57%.

`Cc1cc(CN2CCC(N3CCC(C(=O)NC4CC4)CC3)CC2)cc(C)c1O`: the Potency entry is “inactive” and the cell number change worked out at -10.6%.

Take `CCCCC1CCC(C(=O)N(C)CC(=O)Nc2cccc(OC)c2)CC1` (configuration not stated): the Potency result was “inactive” and the cell number change was -0.846%.

For the compound `COc1ccccc1Cn1c(C)nc2ccccc21`, the Potency entry is “inactive” and the cell number change is 10.6%.

As to `COc1ccc(C(C(=O)NC2CCCC2)N(Cc2cccnc2)C(=O)Cc2cccs2)cc1OC` (configuration not stated), the Potency result is “inactive” and the cell number change was 6.84%.

`CN1CCN(C(c2ccccn2)c2cc(Cl)c3cccnc3c2O)CC1` (configuration not stated): the Potency result is “inactive”.

On to `CCOC(=O)C1(CCOC)CCN(Cc2ccc(C3CCCCO3)s2)CC1` (configuration not stated), for which the Potency result is “inactive” and the cell number change worked out at -8.03%.

As for `O=C(O)COc1c(-c2ccccc2)oc2ccccc2c1=O`, the Potency was 23.1 µM (active) and the cell number change was 10.5%.

For `CCCCCn1cnnc1SCC(=O)c1ccc2c(c1)OCO2`, the Potency result was “inactive” and the cell number change was determined as -4.15%.

As for `Cc1c(NC(=O)C2(c3ccccc3)CCOCC2)c(=O)n(-c2ccccc2)n1C`, the Potency entry was “inactive” and the cell number change was -18.3%.
